{"source": "PubChem BioAssay (Tox21)", "note": "Inconclusive results are not listed. Unmarked numbers belong to inactive results. Active and inactive are the calls of the source. Calls follow the shape of the full dose curve. % is scaled to controls: 0 for no effect and ±100 for the full control effect.", "data": [{"target": "Beta-2 adrenergic receptor (Homo sapiens) (UniProt P07550)", "sequence (P07550 whole entry, looked up)": "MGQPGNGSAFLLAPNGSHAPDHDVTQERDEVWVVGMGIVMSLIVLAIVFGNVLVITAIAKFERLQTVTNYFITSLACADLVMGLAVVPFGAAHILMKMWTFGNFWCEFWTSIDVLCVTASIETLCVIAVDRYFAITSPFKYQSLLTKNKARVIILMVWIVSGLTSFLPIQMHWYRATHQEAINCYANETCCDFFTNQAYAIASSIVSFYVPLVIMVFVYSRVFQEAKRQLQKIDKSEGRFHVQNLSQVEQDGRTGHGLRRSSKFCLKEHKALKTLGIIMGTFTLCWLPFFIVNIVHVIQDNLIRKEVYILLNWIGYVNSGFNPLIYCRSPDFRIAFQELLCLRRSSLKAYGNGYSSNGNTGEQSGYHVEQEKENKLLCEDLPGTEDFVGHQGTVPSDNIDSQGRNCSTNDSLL", "test": "Adrenergic beta2 receptor (ADRB2) small molecule antagonists, cell-based qHTS assay (AID 1963592); also: nearly all actives have a fitted effect of over 50% in size", "details": "CHO-ADRB2 cells, isoproterenol-stimulated cAMP HTRF ratio, 0.5 h; series mostly up to 92.4 µM; activity change, negative = inhibition: at the top concentration", "excerpt": "U.S. Tox21 Program National Center for Advancing Translational Sciences [NCATS] Division of Preclinical Innovation [DPI] U.S. Environmental Protection Agency [EPA] National Institutes of Environmental Health Sciences [NIEHS] National Toxicology Program [NTP] U.S. Food and Drug Administration [FDA] Tox21 Assay Overview: Beta adrenergic receptors (Beta-ARs) belong to the G-protein coupled receptor (GPCR) superfamily, includes three subtypes - beta1, beta2, and beta3. Beta1-AR is the predominant receptor subtype expressed in the heart, and beta2-AR is expressed in the kidney, lung, blood vessel and in the heart, and beta3 is found in the adipocytes. Beta1 and 2 ARs couple to Gs protein and elevate cyclic adenosine mono phosphate (cAMP), which activates protein kinase A and leads to the downstream signaling responsible for the physiological actions. Beta-AR agonists or antagonists are the most prescribed therapeutic agents for heart failure and asthma, and these were one of the first target receptors for the rational drug design. Tox21 10K compound library was screened using the cAMP-Gs dynamic assay (Cisbio Bioassays, Shelton, CT) to identify agonists/antagonists of the Gs-coupled human adrenergic, beta2 receptor (ADRB2) in the CHO-ADRB2 cell line (Codex BioSolutions, Inc. Gaithersburg, MD), which stably over-expresses ADRB2. The principle of cAMP-Gs dynamic assay is based on HTRF technology, which facilitates the fluorescence resonance energy transfer (FRET) between donor Europium cryptate and acceptor d2-labeled cAMP. The cAMP generated within cells competes with the red acceptor, d2-labled cAMP, for binding to the monoclonal anti-cAMP-cryptate (Europium donor). An increase in intracellular cAMP leads to the disruption of FRET signal, and the signal is inversely proportional to the cAMP concentration. Propranolol HCl (Sigma-Aldrich, St. Louis, MO) was used as a positive control in the screening.\nTox21 Assay Protocol Summary: CHO-ADRB2 cells were dispensed at 1,000/well in 4uL assay medium into white/solid 1536-well plates (Greiner Bio-One North America Inc., Monroe, NC) using a Multidrop Combi dispenser (ThermoFisher Scientific, Waltham, MA). The assay plates were incubated at 37C and 5% CO2 for an overnight (18-20hr). Then positive control and test compounds dissolved in DMSO were transferred to the assay plates at 23nL using a Pintool station (Wako, San Diego, CA). Following the compound and positive control transfer, 1uL agonist-stimulation mix containing 1nM Isoproterenol HCl, 100uM IBMX and 25uM Ro-20-1724 was added to each well of the assay plates using BioRAPTR Flying Reagent Dispenser (FRD, Beckman Coulter, Brea, CA). The assay plates were incubated at room temperature for 0.5hr. Then 2.5ul each d2-labled cAMP and anti-cAMP-cryptate solutions were added separately to each well of the assay plates using an FRD and the assay plates were incubated at room temperature for 1hr. The fluorescence signal was measured at two different wavelengths (665nm and 615nm) using an Envision plate reader (Perkin Elmer, Shelton, CT). Data were expressed as the ratio of 665 nm/615 nm.", "values": [{"smiles": "O=NN1CCCC1", "Potency": "inactive"}, {"smiles": "CCCSC(=O)Cl", "activity change, negative = inhibition": "9.12%"}, {"smiles": "C#C[C@]1(O)CC[C@H]2[C@@H]3CCC4=CC(=O)CC[C@]4(C)[C@H]3CC[C@@]21C", "Potency": "inactive"}, {"smiles": "CC(C)N(C(=O)SCC(Cl)=C(Cl)Cl)C(C)C", "activity change, negative = inhibition": "-17.6%"}, {"smiles": "COc1ccc(C(CN(C)C)C2(O)CCCCC2)cc1", "note": "(stereo not given)", "Potency": "inactive"}, {"smiles": "CC(O)CN1CCN(CC(=O)[O-])CCN(CC(=O)[O-])CCN(CC(=O)[O-])CC1.[Gd+3]", "note": "(stereo not given)", "activity change, negative = inhibition": "1% [at 42.5 µM]"}, {"smiles": "O=P1(N(CCCl)CCCl)NCCCO1", "note": "(stereo not given)", "Potency": "inactive"}, {"smiles": "CCCC[n+]1cccc(C)c1", "Potency": "inactive"}, {"smiles": "C#CCO", "activity change, negative = inhibition": "2.49%"}, {"smiles": "COP(=S)(OC)Oc1cc(Cl)c(Cl)cc1Cl", "Potency": "inactive"}, {"smiles": "O=C(Cl)/C=C/C(=O)Cl", "activity change, negative = inhibition": "-11.8%"}, {"smiles": "CCOP(=O)(OCC)OCC", "Potency": "inactive"}, {"smiles": "CCNCC", "Potency": "inactive"}, {"smiles": "CCN(CCO)CCO", "activity change, negative = inhibition": "7.15%"}, {"smiles": "Cc1cccc(N=Nc2ccc(N(C)C)cc2)c1", "activity change, negative = inhibition": "1.12%"}, {"smiles": "C=CC1(C)OC(=O)N(c2cc(Cl)cc(Cl)c2)C1=O", "note": "(stereo not given)", "Potency": "inactive"}, {"smiles": "O=C(O)C(Cl)Br", "note": "(stereo not given)", "activity change, negative = inhibition": "-28%"}, {"smiles": "O=[N+]([O-])c1cc([As](=O)(O)O)ccc1O", "Potency": "inactive"}, {"smiles": "Clc1ccc(C2(Cn3cncn3)OCCO2)c(Cl)c1", "activity change, negative = inhibition": "0.586%"}, {"smiles": "COCCC#N", "activity change, negative = inhibition": "13.6%"}, {"smiles": "C=C(C#N)CCC#N", "activity change, negative = inhibition": "-8.45%"}, {"smiles": "C=CCCC#N", "activity change, negative = inhibition": "6.81%"}, {"smiles": "O=S(=O)(Oc1ccc(Cl)cc1)c1ccc(Cl)cc1", "Potency": "inactive"}, {"smiles": "CCN(CC)C(=O)/C(Cl)=C(\\C)OP(=O)(OC)OC", "Potency": "inactive"}, {"smiles": "Nc1ccc(Cl)c(Cl)c1", "Potency": "inactive"}, {"smiles": "CCOC(=S)S", "Potency": "inactive"}, {"smiles": "CCNc1nc(NCC)nc(SC)n1", "activity change, negative = inhibition": "-11.5%"}, {"smiles": "Cc1ccc(N)cc1", "Potency": "inactive"}, {"smiles": "CCCOC(=O)c1cncn1C(C)c1ccccc1", "note": "(stereo not given)", "activity change, negative = inhibition": "-14.2% [at 42.5 µM]"}, {"smiles": "N[C@@H](Cc1ccc(N(CCCl)CCCl)cc1)C(=O)O", "Potency": "inactive"}, {"smiles": "ClCC1CO1", "note": "(stereo not given)", "activity change, negative = inhibition": "1.23%"}, {"smiles": "CCC(C)(CC)c1cc(NC(=O)c2c(OC)cccc2OC)on1", "activity change, negative = inhibition": "3.54%"}, {"smiles": "CCCCc1c(C)nc(NCC)[nH]c1=O", "activity change, negative = inhibition": "-9.78%"}, {"smiles": "CC12CC1(C)C(=O)N(c1cc(Cl)cc(Cl)c1)C2=O", "note": "(stereo not given)", "activity change, negative = inhibition": "-18.1%"}, {"smiles": "CCCCCCCCCCCC(=O)O", "Potency": "inactive"}, {"smiles": "CCCN(CCC)c1c([N+](=O)[O-])cc(C(C)C)cc1[N+](=O)[O-]", "Potency": "inactive"}, {"smiles": "CCC(C)Cl", "note": "(stereo not given)", "activity change, negative = inhibition": "3.07%"}, {"smiles": "CC(Cl)Cl", "activity change, negative = inhibition": "-12.6%"}, {"smiles": "OCC(Br)CBr", "note": "(stereo not given)", "activity change, negative = inhibition": "0.811%"}, {"smiles": "C=CC(=O)OCC(CC)CCCC", "note": "(stereo not given)", "Potency": "inactive"}]}]}
